The source of these data is ChEMBL document CHEMBL4513216, “Probing the Open Global Health Chemical Diversity Library for Multistage-Active Starting Points for Next-Generation Antimalarials” (ACS Infect Dis, 2020).

About 2,100 (3.2%) of roughly 65,000 compounds showed an effect of 50% or more. The median lay at about -52%. This is one part of a sample in which strong results are shown more often than they occur.

The experiment relates to Plasmodium falciparum. Briefly: Screen against P. falciparum Asexual Blood Stage (ABS), at 5uM. Particulars: tested at 5 uM. The class given is functional, Dd2.
With `CCCNS(=O)(=O)Cc1ccc(Br)cc1`, the INHIBITION is given as -14.1%. With `CSc1ccc(C(CN)N2CCc3sccc3C2)cc1` (stereo not drawn) the figure was 9.08%; with `CCN1CCN(CCNC(=O)c2ccn(-c3ccc(F)cc3)n2)CC1`, -11.4%; with `CC1CCCCN1C(=O)CCc1nnc(-c2ccccc2)o1` (stereo not drawn), -26.9%.

As for `CC(C)c1nsc(N2CCCOCC2)n1`, the INHIBITION is -47.6%.

In the case of `CC(C)(C)NC(=O)C1CSCN1C(=O)CCc1ccco1` (stereo not drawn), the INHIBITION was -87.6%. With `CCOc1ccc(CNCCCn2ccnc2)cc1OC` the figure was -13.1%. With `Cn1cc(C[C@H]2[C@H](O)CCN2Cc2ccc(F)cc2)cn1` the figure was 6.42%. Regarding `CN(C)CC1CSCCCN1S(=O)(=O)Cc1ccc(C(F)(F)F)cc1` (stereo not drawn), the INHIBITION is on record as 10.1%.

In the case of `c1cc(NCc2ccncc2)nc(C2CCCNC2)c1` (stereo not drawn), the INHIBITION is -2.22%. In the case of `c1cnc2c(c1)cc(C1CCOCC1)n2CCN1CCOCC1`, the INHIBITION is -7.49%. Turning to `CCn1ncc2c1CCCC2NCc1cccc2c1OCO2` (stereo not drawn), the INHIBITION is -116%. On to `Cn1ccnc1-c1nc2cc(S(=O)(=O)N3CCCC3)ccc2n1C`, for which the INHIBITION worked out at -13.2%. On to `O=S(=O)(c1cccs1)N1CCCC2(COCCN(c3cccnc3)C2)C1` (stereo not drawn), for which the INHIBITION is on record as -39.7%. With `CN1CCO[C@@H]2CN(S(=O)(=O)c3ccccc3)CC[C@@H]2C1`, the INHIBITION is on record as 33.8%.

Consider `CCC(C)n1c(SCC(=O)N2CCOCC2)nc2cc(C)[nH]c2c1=O` (stereo not drawn), for which the INHIBITION is listed as -77%. On to `CNc1nc(N2CCN(Cc3ccsc3)C(CCO)C2)nc2c1CCC2` (stereo not drawn), for which the INHIBITION is 55.7%. Next, `CCCn1cc(NC(=O)c2cccnc2O)ccc1=O`: -8.23%. In the case of `COc1ccccc1CCN1CCCC(CN(C)Cc2c[nH]c(C)n2)C1` (stereo not drawn), the INHIBITION worked out at 67.4%. As to `CCN1CCn2c(C)cnc2C12CCN(C(=O)CC(C)C)CC2`, the INHIBITION is reported as -55.6%. Regarding `CC(C)[C@H](N)CC(=O)Nc1nc(-c2cnc(N3CCOCC3)nc2)cs1`, the INHIBITION was -62.3%.

Turning to `Cc1c[nH]c(C2COCCN2C(=O)c2n[nH]c(=O)c3ccccc23)n1` (stereo not drawn), the INHIBITION is -96.3%. For the molecule `OC(CNCCn1cccn1)c1cccc(Br)c1` (stereo not drawn), the INHIBITION is reported as 64.3%. In the case of `CC(=O)N1CCc2nc(-c3ccccc3)nc(NC(C)C)c2CC1`, the INHIBITION was -25.6%.

With `Cc1cc(C)c(CNC(=O)N2CCCC2c2cc(C)on2)c(=O)[nH]1` (stereo not drawn), the INHIBITION was -65.3%. As to `COc1cccc(CN2CCCCC2c2n[nH]cc2-c2cc(C)no2)c1` (stereo not drawn), the INHIBITION is on record as 35.3%. Next, `COc1ccc(OC)c(-n2nnnc2SCC2CCCN(C)C2)c1` (stereo not drawn): 42.8%. Consider `CCOC(=O)CNC(=O)NCc1cc(C)n(-c2ccccc2OC)c1C`, for which the INHIBITION was -24.9%. Turning to `CCc1nccn1C1CCCN(C(=O)c2cnn3cccnc23)C1` (stereo not drawn), the INHIBITION is listed as -64%.

Turning to `CC(=O)NCCNCc1cn(CCN2CCSCC2)nc1C`, the INHIBITION is given as -18%. `CC(C)c1cc(CN(C)C(=O)C(C)N2CCc3ccccc3C2)no1` (stereo not drawn): the INHIBITION is -28.5%. Turning to `Cc1cc(S(=O)(=O)N2CCC(S(C)(=O)=O)C2)ccc1F` (stereo not drawn), the INHIBITION is -22.2%.

In the case of `Cn1cc(C(NCc2ccc(F)cc2)c2cccc(F)c2)cn1` (stereo not drawn), the INHIBITION is 13.6%.

`CC(=O)N1CCC(c2ccnc(Nc3cncnc3)n2)CC1`: the INHIBITION is recorded as -18.6%. With `CN1C(=O)CC(c2cnn(C)c2)C12CCN(C(=O)c1cscn1)CC2` (stereo not drawn) the figure was -21.4%; with `COCCN(Cc1ccc(C)cc1)CC1CCOC1` (stereo not drawn), -104%. Take `CC(=O)N1CCCC(c2ccc(Cc3ccccc3)cn2)C1` (stereo not drawn): the INHIBITION amounted to 60.4%. In the case of `N#Cc1cccc(C(=O)N2CCCC(O)(CO)CC2)c1` (stereo not drawn), the INHIBITION is -41.3%.

With `CNC(=O)c1cc(NC(=O)NCC2CCS(=O)(=O)C2)ccc1OC` (stereo not drawn), the INHIBITION is recorded as -116%. Take `COc1ccc(CN2CCCC2c2cccc(F)c2)c(OC)c1OC` (stereo not drawn): the INHIBITION turned out to be 60.2%. With `Cc1cccc(N2CC[C@H]3[C@H](CO[C@@H]3CN(C)Cc3ccco3)C2)n1` the figure was 7.29%; with `O=C(NC1CCCC1)O[C@H]1COCCN(c2nc3ccccc3o2)C1`, -59.6%. For `Cc1ccsc1C(=O)NCc1ccnc(C2CCCOC2)n1` (stereo not drawn), the INHIBITION is reported as -57.8%.

Regarding `CC(C)(C(=O)NCC1CCN(Cc2cccnc2)C1)c1ccccc1` (stereo not drawn), the INHIBITION was 53.2%.

As for `Cc1ccsc1CNCCCOc1ccccn1`, the INHIBITION worked out at 54.4%. Next, `Cc1ccc(N2CC[C@H]3CO[C@H](CN(C)Cc4ccco4)[C@H]3C2)nn1`: -35.9%; `CCOC1COC2(CCN(c3ccccn3)CC2)C1` (stereo not drawn): -0.961%. With `COc1ccc(CC(=O)NC(C)c2nc3cccnc3n2C(C)C)cc1` (stereo not drawn) the figure was -100%.

For `COc1ccc(C2CCCN2C(=O)NCCCn2cccn2)cc1` (stereo not drawn), the INHIBITION was -90.4%. `NC(=O)c1cccc(C2CCN(c3ncccn3)CC2)n1`: the INHIBITION was -58%. Take `Cc1cccc(C)c1Oc1ncccc1CNC(=O)C1COC(=O)N1` (stereo not drawn): the INHIBITION turned out to be -180%. Regarding `CCn1nc2c(cc1=O)CN(Cc1nc(CCOC)no1)CC2`, the INHIBITION is on record as -151%. For the molecule `CCc1nc(CC(=O)N2CCn3c(nnc3C(C)C)C2)cs1`, the INHIBITION is -56.3%. Regarding `COc1ccc(CNCc2c(C(C)C)nn(C)c2OC)cn1`, the INHIBITION was 60.8%.

For the molecule `COc1ccc(-c2cc(CNc3ncnc4c3CCNCC4)no2)cc1`, the INHIBITION worked out at 16%.

Consider `CN1CCCC1CCn1ccnc1-c1ccc2ccccc2n1` (stereo not drawn), for which the INHIBITION turned out to be 56.5%.

On to `Cc1n[nH]cc1CNCc1ccnc(OCC(F)(F)F)c1`, for which the INHIBITION is -64.7%. On to `CC(C)(C(=O)NCC1CCN(Cc2ccccn2)C1)c1ccccc1` (stereo not drawn), for which the INHIBITION is recorded as 40.4%.

For the molecule `O=C(c1cscn1)N1CCC2(CCCN(CCOc3ccccc3)C2)C1` (stereo not drawn), the INHIBITION is reported as 53.5%. Turning to `O=C1CC2(CCCNC2)C(=O)N1Cc1ccc(Cl)cc1` (stereo not drawn), the INHIBITION is 51.8%. As to `Cc1cc(C)c(CN2CCCC23Cc2ccccc2CNC3=O)c(C)c1` (stereo not drawn), the INHIBITION is 8.96%. As for `Cc1nc(Nc2nccs2)cc(C2CN(C(C)C)C2)n1`, the INHIBITION is reported as 59.7%. Next, `Cc1ncsc1CN1C[C@H](NC(=O)C2CCOCC2)[C@@H](C(C)C)C1`: -21.1%. Next, `COc1ccccc1N1CC(NC(=O)c2cc(C(C)C)nn2C)CC1=O` (stereo not drawn): -102%; `CCn1ccnc1CN1CCN(C(C)C(=O)NC2CCCCC2)CC1` (stereo not drawn): -83.4%.

Regarding `COc1ccc2c(c1)ncn2C[C@]1(O)CCCN2CCCC[C@@H]21`, the INHIBITION is reported as -42.3%. Regarding `CCNC(=O)CCN1CCCC1c1cccc2c1OCCO2` (stereo not drawn), the INHIBITION amounted to 52.7%.

For the molecule `Cc1c(C)n(CC(O)CN2CCCCCC2)c2c(Cl)cccc12` (stereo not drawn), the INHIBITION was 51.6%. With `CC(=O)N1CCC2(C1)c1ccccc1S(=O)(=O)N2C` (stereo not drawn) the figure was -56.8%.

For the molecule `CCS(=O)(=O)N1CC(=O)N(Cc2ccccc2OC)CC(O)C1` (stereo not drawn), the INHIBITION was -105%.

As for `Cc1csc2ncnc(N3CCC(Cn4cc(C(C)(C)O)nn4)CC3)c12`, the INHIBITION is recorded as -46.7%.

For the molecule `CC(C)N1CCC(CNC(=O)CCc2cc(F)ccc2F)C1` (stereo not drawn), the INHIBITION is reported as 7.8%. As for `O=C(COc1coc(CN2CCSCC2)cc1=O)c1ccccc1`, the INHIBITION is -95.1%. Consider `CN1CCN(Cc2ccncc2)C(=O)C12CCN(c1nccs1)CC2`, for which the INHIBITION is -78.4%. In the case of `CC(C)[C@@H]1CN(S(=O)(=O)Cc2ccccc2)C[C@H]1C(=O)O`, the INHIBITION is on record as -80.4%. As to `O=C([C@@H]1CCO[C@@H]2CCN(Cc3cccs3)C[C@H]21)N1CCCCO1`, the INHIBITION was found to be -36.6%. Turning to `CCC(=O)Nc1ccc2c(c1)C1(CCOCC1)CN2CCOC`, the INHIBITION came to -59.9%.

As to `COc1cc(CN(C)Cc2cccnc2)c(SC)cc1OC`, the INHIBITION is on record as -61.6%. For `Cc1nn(C)c(N(C)C)c1CNCc1ccccc1CN(C)C`, the INHIBITION is 18.8%.

For `CCn1cc2c(n1)CN(Cc1sccc1C)CC2COCC1CC1` (stereo not drawn), the INHIBITION is given as -6.58%.

As to `COCCN1CCN(Cc2c(C)noc2C)Cc2ccc(C)nc21`, the INHIBITION was -54%. On to `Cc1nc(C)n(CC2CCCN2Cc2coc(-c3cccs3)n2)n1` (stereo not drawn), for which the INHIBITION is reported as -63.6%. With `c1cncc(COCc2nnc3n2CCN(Cc2ccsc2)C3)c1` the figure was -113%; with `Cn1cccc1-c1cc(C(=O)NCCCc2csc(N)n2)[nH]n1`, -75.5%; with `Cc1cc(C)n(CCCNc2ncnc3c2NC(=O)CN3)n1`, -40.1%. Take `Fc1ccc(CN2CCCC3(COCCN(Cc4c[nH]nn4)C3)C2)cc1` (stereo not drawn): the INHIBITION came to 61.7%.

As to `CS(=O)(=O)c1ccc(CN2CCCCC2c2cccc(F)c2)cc1` (stereo not drawn), the INHIBITION was -36.8%.

As to `CCn1ccnc1CN1CCN(CC(=O)NC2CCOCC2)CC1`, the INHIBITION is recorded as -29%. Regarding `OC(CNc1ncnc2c1CCNCC2)C(F)(F)F` (stereo not drawn), the INHIBITION was -178%. In the case of `CC(C)c1n[nH]c(C(=O)Nc2ccncc2)c1Br`, the INHIBITION came to -163%. Regarding `COC(=O)c1ncccc1N1CCN(C(=O)CN2CCOCC2)CC1`, the INHIBITION is -131%.

On to `O=C(CO)N1CCC(c2cncc(-c3cccc(Cl)c3)n2)CC1`, for which the INHIBITION is on record as -122%.

As for `CCC1(CNCc2ncc[nH]2)CCCC1`, the INHIBITION is reported as 67%. Take `Cc1nc(N2CCOCC2)nc2c1CN(C(=O)C(C)C)CC2`: the INHIBITION amounted to 56.2%.

`CC(C)C(=O)N1CCC2(CCN2CC2CC2)C1` (stereo not drawn): the INHIBITION is listed as -74.5%. With `c1ccc(-c2noc(CCCN3CCCC3Cn3cccn3)n2)cc1` (stereo not drawn), the INHIBITION is 31.8%. In the case of `CCCNC(=O)c1sccc1N(C)S(=O)(=O)c1ccc(Cl)cc1`, the INHIBITION is -84%. Regarding `COc1ccc([C@@H]2CN(Cc3cccnc3N)C[C@H]2N(C)C)cc1`, the INHIBITION is 53.9%. In the case of `CN(C)Cc1cn(CC2CCCN(c3nccc4occc34)C2)nn1` (stereo not drawn), the INHIBITION is 60.5%. Consider `Cc1cc(C2CCCN(CC(=O)N3CCc4ccccc43)C2)n[nH]1` (stereo not drawn), for which the INHIBITION is recorded as -81.5%. On to `Cc1c(Cl)c(C(=O)NN2CCOCC2)nn1C`, for which the INHIBITION turned out to be -48.6%. As for `CNc1cc(N2CCCC2CNCc2ccco2)ncn1` (stereo not drawn), the INHIBITION is -103%. With `Cc1ccccc1CN(C)CC(O)COCc1ccccc1Cl` (stereo not drawn), the INHIBITION turned out to be 68.9%. `CCN1CCC2(CC1)CN(C(=O)c1cccnc1)c1ccc(Cl)cc12`: the INHIBITION is recorded as 13.4%. Consider `CN1CCO[C@@H]2CN(S(=O)(=O)c3cccs3)CC[C@@H]2C1`, for which the INHIBITION is reported as -22.2%. Regarding `COc1ccc(CNCC2CCN(c3ccccc3OC)C2)cc1O` (stereo not drawn), the INHIBITION is reported as 24.5%. With `c1ccc(CC2(CNCc3ncc[nH]3)CCC2)cc1` the figure was 45.2%; with `CC(NC(=O)NCCCc1n[nH]c(N)c1C#N)c1cccc(Cl)c1` (stereo not drawn), 0.414%.
